In PubChem BioAssay (Tox21):
Unmarked numbers belong to inactive results. Results filed as inconclusive are left out. Where a call stands in place of a potency, no number is given. The source made the active and inactive calls. Unless noted, calls come from the whole dose curve.

What was measured:
[1] = Nuclear factor erythroid 2-related factor 2/antioxidant responsive element (Nrf2/ARE) small molecule agonists: qHTS cell viability counter screen in human keratinocytes (AID 1919968; active = well fitted curve in the direction sought with a large enough effect in the repeat runs; an effect the other way counts as inactive or inconclusive; note: nearly all actives have a fitted effect of over 55% in size; note: potency is the fitted concentration of half-maximal effect)
Summary of the method: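 Seed 1,500 KeratinoSens cells per well, then incubate 5 h at 37 C/5% CO2. Add compounds in DMSO and incubate 23 h. Add CellTiter-Fluor, wait 1 h and read fluorescence.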

[2] = Nuclear factor erythroid 2-related factor 2/antioxidant responsive element (Nrf2/ARE) small molecule agonists: luciferase reporter gene qHTS assay in human keratinocytes (AID 1919969); note: nearly all actives have a fitted effect of over 35% in size; note: potency is the fitted concentration of half-maximal effect
[3] = target: KiSS-1 receptor (Homo sapiens) (UniProt Q969F8); assay: Human kisspeptin (KISS1R) small molecule agonists, calcium flux assay in KISS1R-HEK293 cells (AID 1920064; active = well fitted curve in the direction sought with a large enough effect in the repeat runs; an effect the other way counts as inactive or inconclusive)
KiSS-1 receptor (Homo sapiens), sequence (Q969F8 whole entry, looked up): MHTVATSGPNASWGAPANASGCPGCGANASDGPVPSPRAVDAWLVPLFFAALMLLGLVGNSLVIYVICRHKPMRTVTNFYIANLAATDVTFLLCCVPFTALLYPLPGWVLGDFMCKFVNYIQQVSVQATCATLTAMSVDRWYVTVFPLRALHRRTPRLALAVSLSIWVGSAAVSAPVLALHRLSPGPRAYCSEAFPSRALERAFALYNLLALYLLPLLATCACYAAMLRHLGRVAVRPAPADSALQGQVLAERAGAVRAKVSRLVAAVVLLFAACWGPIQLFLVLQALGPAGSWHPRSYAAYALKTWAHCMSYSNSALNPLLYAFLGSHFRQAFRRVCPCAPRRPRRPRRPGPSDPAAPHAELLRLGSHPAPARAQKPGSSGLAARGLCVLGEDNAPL
Summary of the method: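 Cells plated and incubated 18 h; dye added, 1 h at 37 C; compounds in DMSO pinned in; signal read at 480/540 nm every second for 3 min. Each compound tested at 15 concentrations in triplicate.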

[4] = G protein-coupled receptor (GPCR) small molecule agonists, calcium flux assay: HEK293 wild type cell line counter screen (AID 1920065)
Summary of the method: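 Counter-screen of the Tox21 10K library for non-specific calcium release: dye-loaded cells received compounds in DMSO and were monitored by kinetic fluorescence (480/540 nm, 3 min). Fifteen concentrations, run in triplicate.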

[5] = p53 small molecule agonists, cell-based qHTS assay with human liver microsomes: qHTS cell viability counter screen (AID 1963579); note: nearly all actives have a fitted effect of over 45% in size; note: potency is the fitted concentration of half-maximal effect
Summary of the method: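 Tox21 library compounds, delivered from DMSO stocks, were tested on p53RE-bla cells together with 0.5 mg/mL human liver microsomes and 0.5 mg/mL NADPH (final) over 16 h at 37 C; CellTiter-Glo luminescence served as the cytotoxicity measure.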

[6] = p53 small molecule agonists, cell-based qHTS assay with rat liver microsomes: qHTS cell viability counter screen (AID 1963580); note: nearly all actives have a fitted effect of over 45% in size; note: potency is the fitted concentration of half-maximal effect
Summary of the method: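 p53RE-bla HCT-116 cells (4,000/well) rested 5 h at 37 C, then given Tox21 compounds in DMSO with rat liver microsomes (0.5 mg/mL final) plus NADPH (0.5 mg/mL final) for 16 h at 37 C. Viability read by CellTiter-Glo luminescence after 30 min at room temperature.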

[7] = p53 small molecule agonists, cell-based qHTS assay: qHTS cell viability counter screen (AID 1963581); note: nearly all actives have a fitted effect of over 45% in size; note: potency is the fitted concentration of half-maximal effect
Summary of the method: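 Cells: HCT-116 with p53 response element-driven beta-lactamase. Treatment: 16 h, 37 C, compounds in DMSO. Read: CellTiter-Glo luminescence after 30 min RT.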

[8] = target: 5-hydroxytryptamine receptor 2A (Homo sapiens) (UniProt P28223); assay: 5-hydroxytryptamine receptor 2A (HTR2A) small molecule antagonists, cell-based qHTS assay (AID 1963586); note: nearly all actives have a fitted effect of over 45% in size; note: potency is the fitted concentration of half-maximal effect
5-hydroxytryptamine receptor 2A (Homo sapiens), sequence (P28223 whole entry, looked up): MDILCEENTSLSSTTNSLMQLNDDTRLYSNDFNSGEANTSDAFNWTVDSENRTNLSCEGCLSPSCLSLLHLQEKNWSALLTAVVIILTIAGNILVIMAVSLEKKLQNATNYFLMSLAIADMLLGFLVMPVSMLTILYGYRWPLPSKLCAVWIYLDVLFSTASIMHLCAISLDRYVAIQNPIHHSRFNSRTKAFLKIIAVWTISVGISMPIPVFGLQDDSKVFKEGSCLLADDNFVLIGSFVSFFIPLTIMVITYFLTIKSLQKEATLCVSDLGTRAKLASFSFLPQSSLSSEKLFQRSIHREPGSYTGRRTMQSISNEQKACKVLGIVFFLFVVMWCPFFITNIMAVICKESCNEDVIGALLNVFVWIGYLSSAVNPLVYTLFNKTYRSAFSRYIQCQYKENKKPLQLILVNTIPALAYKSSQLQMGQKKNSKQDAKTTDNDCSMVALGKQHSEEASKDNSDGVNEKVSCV
Summary of the method: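 Antagonist-mode intracellular calcium assay: DOI (4 nM) added after 5 min compound pre-incubation at room temperature to dye-loaded HTR2A-CHO cells. Fluorescence followed for 3 min, sampled every second.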

[9] = target: Muscarinic acetylcholine receptor M1 (Homo sapiens) (UniProt P11229); assay: Cholinergic receptor muscarinic 1 (CHRM1) small molecule antagonists, cell-based qHTS assay (AID 1963588); note: nearly all actives have a fitted effect of over 40% in size; note: potency is the fitted concentration of half-maximal effect
Muscarinic acetylcholine receptor M1 (Homo sapiens), sequence (P11229 whole entry, looked up): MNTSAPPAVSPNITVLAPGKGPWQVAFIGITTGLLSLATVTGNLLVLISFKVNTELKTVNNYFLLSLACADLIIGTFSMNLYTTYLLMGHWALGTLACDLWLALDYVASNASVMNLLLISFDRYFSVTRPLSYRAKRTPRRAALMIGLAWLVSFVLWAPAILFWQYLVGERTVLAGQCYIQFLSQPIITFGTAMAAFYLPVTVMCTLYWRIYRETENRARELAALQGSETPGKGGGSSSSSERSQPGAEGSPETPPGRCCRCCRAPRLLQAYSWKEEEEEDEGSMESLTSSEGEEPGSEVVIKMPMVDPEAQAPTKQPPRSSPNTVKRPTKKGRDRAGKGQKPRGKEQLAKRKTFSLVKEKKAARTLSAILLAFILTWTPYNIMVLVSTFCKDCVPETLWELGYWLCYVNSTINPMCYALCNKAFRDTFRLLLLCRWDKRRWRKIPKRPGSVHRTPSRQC
Summary of the method: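 CHRM1-CHO calcium-flux assay, antagonist mode. Cells were seeded 18 h, dye-loaded 1 h at 37 C and given compound for 5 min at RT, then acetylcholine was added at 50nM. FDSS fluorescence was read 3 min; 15 concentrations, three runs.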

[10] = target: Muscarinic acetylcholine receptor M1 (Homo sapiens) (UniProt P11229); assay: Cholinergic receptor muscarinic 1 (CHRM1) small molecule agonists, cell-based qHTS assay (AID 1963589); note: nearly all actives have a fitted effect of over 35% in size
Summary of the method: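 Agonist-mode qHTS in CHO cells stably carrying human muscarinic M1. Intracellular calcium is tracked by fluorescence every second after compound transfer; each compound runs at 15 concentrations in three independent runs.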

[11] = cAMP Responsive Elements (CRE) small molecule agonists, cell-based qHTS assay (AID 1963590)
Summary of the method: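 Agonist mode qHTS in CRE-bla HEK 293T cells: compounds dosed from DMSO for 3 h at 37 C/5% CO2, followed by LiveBLAzer B/G FRET substrate for 2 h at room temperature.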

[12] = target: Beta-2 adrenergic receptor (Homo sapiens) (UniProt P07550); assay: Adrenergic beta2 receptor (ADRB2) small molecule antagonists, cell-based qHTS assay (AID 1963592); note: nearly all actives have a fitted effect of over 50% in size; note: potency is the fitted concentration of half-maximal effect; for activity change, negative = inhibition: series mostly up to about 92 µM
Beta-2 adrenergic receptor (Homo sapiens), sequence (P07550 whole entry, looked up): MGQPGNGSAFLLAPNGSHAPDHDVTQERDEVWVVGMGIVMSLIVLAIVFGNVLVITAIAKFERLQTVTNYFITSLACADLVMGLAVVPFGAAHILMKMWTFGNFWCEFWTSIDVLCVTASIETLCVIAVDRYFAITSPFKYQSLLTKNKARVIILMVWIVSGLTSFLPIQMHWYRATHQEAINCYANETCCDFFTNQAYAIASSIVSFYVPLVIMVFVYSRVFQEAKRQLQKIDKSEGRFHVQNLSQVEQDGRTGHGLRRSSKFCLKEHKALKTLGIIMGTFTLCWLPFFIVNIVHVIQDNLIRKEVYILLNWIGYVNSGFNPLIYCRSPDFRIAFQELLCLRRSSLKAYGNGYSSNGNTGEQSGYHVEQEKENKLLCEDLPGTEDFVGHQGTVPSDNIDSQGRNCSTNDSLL
Summary of the method: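 Cells (CHO, stable ADRB2 overexpression) incubated 18-20hr at 37C; compounds added from DMSO; agonist mix (1nM isoproterenol, 100uM IBMX, 25uM Ro-20-1724) added; 0.5hr RT; d2-cAMP and anti-cAMP-cryptate added; 1hr RT; 665/615 nm read.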

[13] = target: Beta-2 adrenergic receptor (Homo sapiens) (UniProt P07550); assay: Adrenergic beta2 receptor (ADRB2) small molecule agonists, cell-based qHTS assay (AID 1963593);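 note: CHO cells stably overexpressing human ADRB2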
Summary of the method: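 CHO cells stably over-expressing ADRB2 were plated overnight at 37C, then dosed with compounds plus a stimulation mix containing 100uM IBMX and 25uM Ro-20-1724 for 0.5hr at room temperature. cAMP was measured by HTRF competition, 1hr.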

[14] = target: D(2) dopamine receptor (Homo sapiens) (UniProt P14416); assay: Dopamine D2 receptor (DRD2) small molecule agonists, cell-based qHTS assay (AID 1963594); note: nearly all actives have a fitted effect of over 35% in size
D(2) dopamine receptor (Homo sapiens), sequence (P14416 whole entry, looked up): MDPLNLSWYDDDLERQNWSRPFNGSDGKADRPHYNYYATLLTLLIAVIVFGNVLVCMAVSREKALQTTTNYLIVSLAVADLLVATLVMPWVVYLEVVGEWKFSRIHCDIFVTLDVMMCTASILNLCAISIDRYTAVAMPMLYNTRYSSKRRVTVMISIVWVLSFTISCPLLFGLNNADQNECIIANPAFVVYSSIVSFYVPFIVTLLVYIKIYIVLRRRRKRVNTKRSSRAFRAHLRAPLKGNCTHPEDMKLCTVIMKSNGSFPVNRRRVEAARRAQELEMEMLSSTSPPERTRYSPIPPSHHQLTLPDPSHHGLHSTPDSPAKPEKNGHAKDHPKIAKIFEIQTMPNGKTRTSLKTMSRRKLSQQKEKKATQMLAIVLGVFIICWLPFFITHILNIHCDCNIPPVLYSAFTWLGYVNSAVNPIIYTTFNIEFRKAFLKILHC
Summary of the method: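 HEK293 cells stably expressing DRD2 were cultured 24 h at 37 C, then given Ro20-1724 (0.1 mM final) and compounds for 10 min at room temperature. NKH477 (200nM) was then added for 30 min. cAMP was read by HTRF.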

[15] = target: D(2) dopamine receptor (Homo sapiens) (UniProt P14416); assay: Dopamine D2 receptor (DRD2) small molecule antagonists, cell-based qHTS assay (AID 1963595; active = well fitted inhibition curve with a large enough effect in the signal ratio in the repeat runs, with a control signal flat; the % refers to the signal ratio; note: potency is the fitted concentration of half-maximal effect)
Summary of the method: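 Human DRD2 antagonist qHTS measuring cAMP by HTRF. The cells are exposed to compound for 10 min, then to NKH477 (200 nM) and quinpirole (12 nM) for 30 min at RT, with Ro20-1724 (0.1 mM) present throughout.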

[16] = target: 5-hydroxytryptamine receptor 2A (Homo sapiens) (UniProt P28223); assay: 5-hydroxytryptamine receptor 2A (HTR2A) small molecule agonists, cell-based qHTS assay (AID 1963587); note: nearly all actives have a fitted effect of over 30% in size; note: potency is the fitted concentration of half-maximal effect
Summary of the method: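 HTR2A-CHO cells, plated 18 h at 37 C/5% CO2, dye-loaded 1 h at 37 C; compounds in DMSO added by pin tool (agonist mode). Intracellular calcium flux read as kinetic fluorescence on FDSS over 2 min at 1 s intervals.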

[17] = p53 small molecule agonists, cell-based qHTS assay with human liver microsomes (AID 1963577);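 note: p53 response element beta-lactamase reporter cells with liver microsomes plus NADPH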
Summary of the method: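 Metabolically competent format: test substances, human liver microsomes and NADPH (both 0.5 mg/mL final) incubated with p53RE-bla cells 16 h at 37 C. Beta-lactamase reporter signal then quantified by fluorescence.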

[18] = p53 small molecule agonists, cell-based qHTS assay with rat liver microsomes (AID 1963578)
Summary of the method: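 Each plate received p53RE-bla cells, then compound, then rat liver microsomes and NADPH (both 0.5 mg/mL final). Plates were held 16 h at 37 C, and beta-lactamase activity was detected with LiveBLAzer over 2 h.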

[19] = p53 small molecule agonists, cell-based qHTS assay (AID 1963582; active = well fitted activation curve with a large enough effect in the signal ratio in the repeat runs, not every such curve was filed as active; the % refers to the signal ratio)
Summary of the method: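 Quantitative HTS in p53RE-bla cells: after a 5 h settling period, compounds delivered in DMSO were left on cells for 16 h at 37 C, and reporter induction was measured as fluorescence following 2 h substrate loading.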

[20] = cAMP Responsive Elements (CRE) small molecule antagonists, cell-based qHTS assay (AID 1963591; active = well fitted inhibition curve with a large enough effect in the signal ratio in the repeat runs, not every such curve was filed as active; the % refers to the signal ratio)
Summary of the method: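 Antagonist mode: test compounds are co-incubated with the adenylyl cyclase activator NKH477 (0.25 uM final) on CRE-bla HEK293T cells for 3 h at 37 °C, followed by LiveBLAzer substrate loading.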

O=C(O)[C@@H]1CSCN1
Potency [1]: inactive | Potency [2]: inactive | Potency [3]: inactive | Potency [4]: inactive | Potency [5]: inactive | Potency [6]: inactive | Potency [7]: inactive | Potency [8]: inactive | Potency [9]: inactive | Potency [10]: inactive | Potency [11]: inactive | Potency [12]: inactive | Potency [13]: inactive | Potency [14]: inactive | Potency [15]: inactive

N=C1N=C(N)c2cc3ccccc3cc21
Potency [1]: 24.3 µM (active) | Potency [2]: 21.7 µM (active) | Potency [3]: inactive | Potency [4]: inactive | Potency [5]: 45.8 µM (active) | Potency [6]: 45.8 µM (active) | Potency [7]: 23.6 µM (active) | Potency [16]: inactive | Potency [10]: inactive

Cc1[nH]cnc1C[C@H]1CCc2c(C)c3ccccc3n2C1=O
Potency [1]: inactive | Potency [2]: inactive | Potency [4]: inactive | Potency [17]: inactive | Potency [18]: inactive | Potency [5]: inactive | Potency [6]: inactive | Potency [19]: inactive | Potency [8]: 1.46 µM (active) | Potency [16]: 42.6 µM (active) | Potency [10]: inactive | Potency [11]: inactive | Potency [20]: inactive | Potency [12]: 23.7 µM (active) | Potency [14]: inactive | Potency [15]: 53.1 µM (active)

CC/C(=C(\c1ccc(O)cc1)c1ccc(OCCN(C)C)cc1)c1ccccc1
Potency [1]: 30.7 µM (active) | Potency [2]: inactive | Potency [3]: inactive | Potency [4]: inactive | Potency [5]: 20.5 µM (active) | Potency [7]: 20.5 µM (active) | Potency [8]: inactive | Potency [9]: inactive | Potency [13]: inactive | Potency [14]: inactive

O=C1C=CC(=O)N1c1ccccc1
Potency [1]: 27.3 µM (active) | Potency [2]: 15.4 µM (active) | Potency [3]: inactive | Potency [4]: inactive | Potency [5]: 20.4 µM (active) | Potency [16]: 24.5 µM (active) | Potency [9]: inactive | Potency [15]: 13.7 µM (active)

CC(CCc1ccc2c(c1)OCO2)NN (stereo unspecified)
Potency [1]: inactive | Potency [2]: inactive | Potency [3]: inactive | Potency [4]: inactive | Potency [5]: inactive | Potency [6]: inactive | Potency [7]: inactive | Potency [8]: inactive | Potency [9]: inactive | Potency [10]: inactive | Potency [11]: inactive | Potency [20]: inactive | Potency [12]: inactive | Potency [13]: inactive | Potency [14]: inactive | Potency [15]: inactive

CC/C(=C(/c1ccc(O)cc1)c1ccc(OCCN(C)C)cc1)c1ccccc1
Potency [1]: 18 µM (active) | Potency [2]: inactive | Potency [3]: inactive | Potency [4]: inactive | Potency [5]: 26.9 µM (active) | Potency [9]: 13.9 µM (active) | Potency [14]: inactive

CCOC(=O)Nc1ccc2c(c1)N(C(=O)CCN1CCOCC1)c1ccccc1S2
Potency [1]: inactive | Potency [2]: inactive | Potency [3]: inactive | Potency [18]: inactive | Potency [5]: inactive | Potency [6]: inactive | Potency [7]: inactive | Potency [19]: inactive | Potency [16]: inactive | Potency [9]: 0.918 µM (active) | Potency [10]: inactive | Potency [11]: inactive | Potency [12]: inactive | Potency [13]: inactive | Potency [14]: inactive | Potency [15]: inactive

BrCc1cccc(Oc2ccccc2)c1
Potency [1]: inactive | Potency [2]: inactive | Potency [3]: inactive | Potency [4]: inactive | Potency [5]: inactive | Potency [6]: inactive | Potency [7]: inactive | Potency [8]: inactive | Potency [16]: inactive | Potency [9]: inactive | Potency [11]: inactive | Potency [20]: inactive | Potency [12]: inactive | Potency [15]: inactive

CCOC(=O)c1ccccc1OC
Potency [1]: inactive | Potency [2]: inactive | Potency [4]: inactive | Potency [5]: inactive | Potency [8]: inactive | Potency [11]: inactive | Potency [20]: inactive | Potency [12]: inactive | Potency [14]: inactive | Potency [15]: inactive

c1cc2ccc3ccc4ccc5cccc6c(c1)c2c3c4c56
activity change, negative = cytotoxicity [1]: 3.98% [at 3.27 µM] | activity, positive = activation [2]: 4.07% [at 3.27 µM] | activation [3]: 0.0535% [at 2.72 µM] | activation [4]: -0.291% [at 2.04 µM] | activity change, negative = cytotoxicity [5]: -1.32% [at 2.33 µM] | activity change, negative = cytotoxicity [7]: 2.26% [at 2.33 µM] | activation [19]: 5.49% [at 2.33 µM] | activity, negative = inhibition [8]: 1.93% [at 2.12 µM] | activation [16]: 13.2% [at 2.65 µM] | activity, negative = inhibition [9]: 5.84% [at 2.17 µM] | activation [10]: 0.275% [at 2.72 µM] | activation [11]: 6.38% [at 3.27 µM] | activity change, negative = inhibition [20]: 7.84% [at 3.27 µM] | activity change, negative = inhibition [12]: 4.76% [at 3.27 µM] | activation [14]: -0.0755% [at 3.27 µM] | activity change, negative = inhibition [15]: -0.594% [at 3.28 µM]

C[C@H](CCC(=O)O)[C@H]1CC[C@H]2[C@@H]3C(=O)C[C@@H]4CC(=O)CC[C@]4(C)[C@H]3CC(=O)[C@]12C
Potency [1]: inactive | Potency [2]: inactive | Potency [3]: inactive | Potency [4]: inactive | Potency [5]: inactive | Potency [6]: inactive | Potency [8]: inactive | Potency [9]: inactive | Potency [10]: inactive | Potency [12]: inactive | Potency [13]: inactive | Potency [14]: inactive | Potency [15]: inactive

CC1(C)C(=O)N(Cl)C(=O)N1Br
Potency [1]: inactive | Potency [2]: inactive | Potency [4]: inactive | Potency [5]: inactive | Potency [6]: inactive | Potency [8]: inactive | Potency [16]: inactive | Potency [9]: inactive | Potency [10]: inactive | Potency [11]: inactive | Potency [20]: inactive | Potency [12]: inactive | Potency [13]: inactive | Potency [14]: inactive | Potency [15]: inactive

C[C@@H](NCCCc1cccc(C(F)(F)F)c1)c1cccc2ccccc12
Potency [1]: 29.8 µM (active) | Potency [2]: inactive | Potency [4]: inactive | Potency [17]: inactive | Potency [18]: inactive | Potency [5]: inactive | Potency [6]: inactive | Potency [19]: inactive | Potency [16]: 23.9 µM (active) | Potency [9]: inactive | Potency [14]: inactive
